{
  "source": "PubChem BioAssay AID777",
  "about": "(Sanford-Burnham Center for Chemical Genomics, 2007)",
  "note": "About 19,000 (20%) of roughly 96,000 compounds were called active.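 Rule for the calls: active = blocking of liver enzyme CYP2C9 beyond about 50% at 5 µM (limit read from the data); inactive = the rest.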 These entries were drawn from the full list.",
  "data": [
    {"molecular_target": "Cytochrome P450 2C9 (Homo sapiens) (UniProt P11712)", "sequence (P11712 whole entry, looked up)": "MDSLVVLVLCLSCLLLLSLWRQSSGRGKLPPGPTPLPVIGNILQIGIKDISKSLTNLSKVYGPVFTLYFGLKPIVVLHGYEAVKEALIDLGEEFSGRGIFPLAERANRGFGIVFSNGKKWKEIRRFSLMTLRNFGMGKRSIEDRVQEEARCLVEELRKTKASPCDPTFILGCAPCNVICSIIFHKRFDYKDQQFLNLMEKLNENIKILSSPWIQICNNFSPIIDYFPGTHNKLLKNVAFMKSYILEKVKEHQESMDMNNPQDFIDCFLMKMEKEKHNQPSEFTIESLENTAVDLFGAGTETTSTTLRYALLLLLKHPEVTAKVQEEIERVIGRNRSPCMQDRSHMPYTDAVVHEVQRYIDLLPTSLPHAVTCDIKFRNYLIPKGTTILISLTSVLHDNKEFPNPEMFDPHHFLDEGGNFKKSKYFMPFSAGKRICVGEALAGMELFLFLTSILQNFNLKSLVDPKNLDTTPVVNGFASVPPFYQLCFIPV", "test": "blockers of cytochrome P450 2C9 activity – biochemical, luminescence, ADME assay, primary screen (AID 777)", "details": "CYP2C9 Supersomes, luciferin-H conversion, at 5 µM, stronger effect = higher value", "values": [
      {"smiles": "CCOc1cc2[nH]c(=S)n(CCN3CCCCC3C)c(=O)c2cc1OCC", "note": "(stereo not given)", "inhibition": "17.7% (inactive)"},
      {"smiles": "Cc1ccc(SCC(=O)Nc2ncc(C)s2)cc1", "inhibition": "35.5% (inactive)"},
      {"smiles": "Cc1ccc(C(=O)NCC2CCCO2)o1", "note": "(stereo not given)", "inhibition": "2.8% (inactive)"},
      {"smiles": "CCOC(=O)N1CCC(NC(=O)Cn2cc3c(n2)CCCCC3)CC1", "inhibition": "-10.8% (inactive)"},
      {"smiles": "CCc1c(O)nc(SCC(=O)Nc2ccccc2)n(C(C)CC)c1=O", "note": "(stereo not given)", "inhibition": "11.7% (inactive)"},
      {"smiles": "Cc1nnc2sc(-c3ccco3)nn12", "inhibition": "-2.2% (inactive)"},
      {"smiles": "Cc1cccc(OCCCC(=O)Nc2ccc(S(=O)(=O)N3CCCC3)cc2)c1", "inhibition": "65.2% (active)"},
      {"smiles": "O=c1ccc2cc(S(=O)(=O)N3CCN(c4ccccc4)CC3)ccc2o1", "inhibition": "5.5% (inactive)"},
      {"smiles": "O=C(NCc1cccnc1)c1cn(-c2ccccc2)nc1-c1cccs1", "inhibition": "95.7% (active)"},
      {"smiles": "Cc1nn(-c2ccccc2)c(CC(C)(C)C(=O)O)c1C(=O)O", "inhibition": "-10.3% (inactive)"},
      {"smiles": "CCOc1ccc(Nc2oc(Cc3ccccc3)nc2C#N)cc1", "inhibition": "78.1% (active)"},
      {"smiles": "CN1C(=O)c2ccc(NC(=O)c3c(F)c(F)c(F)c(F)c3F)cc2C1=O", "inhibition": "-24% (inactive)"},
      {"smiles": "COc1ccc(Nc2oc(-c3ccccc3Cl)nc2C#N)cc1", "inhibition": "47% (inactive)"},
      {"smiles": "C=CCOC(=O)C1=C(C)NC(SCC(=O)OCC)=C(C#N)C1c1ccc(C)cc1", "note": "(stereo not given)", "inhibition": "64.3% (active)"},
      {"smiles": "Cc1ccc(N(CC(=O)Nc2cccc(N(C)S(C)(=O)=O)c2)S(C)(=O)=O)cc1", "inhibition": "5.5% (inactive)"},
      {"smiles": "CCOC(=O)C1=C(c2ccccc2)O/C(=C(/C(=O)OC)C(F)(F)F)S1", "inhibition": "20.8% (inactive)"},
      {"smiles": "O=C(NCCc1ccccc1)c1ccc(NC2=NC3CS(=O)(=O)CC3S2)cc1", "note": "(stereo not given)", "inhibition": "0.2% (inactive)"},
      {"smiles": "COC(=O)c1c(C)c(C)nc(N)c1C#N", "inhibition": "-10.8% (inactive)"},
      {"smiles": "O=C(CSc1nnc(-c2ccco2)n1CC1CCCO1)c1ccccc1", "note": "(stereo not given)", "inhibition": "-3.9% (inactive)"},
      {"smiles": "c1ccc(-c2cc(-c3nnc4sc(-c5ccccn5)nn34)[nH]n2)cc1", "inhibition": "-2.3% (inactive)"},
      {"smiles": "Nc1nnc(C2CCCC2)s1", "inhibition": "7.5% (inactive)"},
      {"smiles": "COc1cccc(NC(=O)c2nn(C34CC5CC(CC(C5)C3)C4)cc2[N+](=O)[O-])c1", "inhibition": "11.2% (inactive)"},
      {"smiles": "O=C(Nc1ccc2c(c1)OCO2)C1CC(c2c(F)cccc2Cl)=NO1", "note": "(stereo not given)", "inhibition": "-159% (inactive)"},
      {"smiles": "CSc1cccc(NC(=O)CSc2ccccc2)c1", "inhibition": "73.2% (active)"},
      {"smiles": "O=C(CCN1C(=O)c2ccccc2C1=O)Nc1cccc(F)c1", "inhibition": "28.8% (inactive)"},
      {"smiles": "Cc1ccc(C2NC(=S)NC3=C2N2CCC3CC2)cc1", "note": "(stereo not given)", "inhibition": "1.3% (inactive)"},
      {"smiles": "CCN(CC)C(=O)CSc1nnc(-c2ccc(S(=O)(=O)NCc3ccccc3Cl)cc2)o1", "inhibition": "25.8% (inactive)"},
      {"smiles": "O=C(CSc1nnnn1-c1ccc2c(c1)CCC2)Nc1ccc2c(c1)OCCO2", "inhibition": "0.6% (inactive)"},
      {"smiles": "CCOC(=O)CNC(=O)CN1C(=O)CCSc2ccccc21", "inhibition": "17.8% (inactive)"},
      {"smiles": "N#CC1=C(N)Oc2cc(O)ccc2C1C1CCCCC1", "note": "(stereo not given)", "inhibition": "44.8% (inactive)"},
      {"smiles": "COC(=O)CSc1nnc(-c2cccnc2)o1", "inhibition": "-12.9% (inactive)"},
      {"smiles": "CCOC(=O)c1cnc(-c2ccccc2)nc1Oc1ccc(C)cc1", "inhibition": "65.7% (active)"},
      {"smiles": "Cc1ccc2[nH]c(=O)c(-c3nc4c(C)cccn4c3NCc3ccco3)cc2c1", "inhibition": "13% (inactive)"},
      {"smiles": "Cc1ccc(C(=O)N/C(=C/C=C/c2ccccc2)C(=O)NCc2ccco2)cc1", "inhibition": "36% (inactive)"},
      {"smiles": "COc1ccc2[nH]c3c(=O)n(Cc4ccco4)cnc3c2c1", "inhibition": "26% (inactive)"},
      {"smiles": "O=C(O)CCC(=O)NCc1ccc(C(=O)O)cc1", "inhibition": "6.1% (inactive)"},
      {"smiles": "CCS(=O)(=O)n1nc(-c2ccccc2)nc1SCc1ccccc1", "inhibition": "87.9% (active)"},
      {"smiles": "Cc1ccc(C2C(C#N)C(C#N)N3CCCN23)cc1", "note": "(stereo not given)", "inhibition": "-8.1% (inactive)"},
      {"smiles": "CSc1ncccc1C(=O)OCC(=O)N1CCOCC1", "inhibition": "-8% (inactive)"},
      {"smiles": "CC(=O)c1cccc(NC(=O)N2CCCC2C(=O)NCCC(C)C)c1", "note": "(stereo not given)", "inhibition": "9.2% (inactive)"},
      {"smiles": "CN1CCN(C(=O)Cn2c(C(F)(F)F)nc3ccccc32)CC1", "inhibition": "-8.1% (inactive)"},
      {"smiles": "COc1ccc(NCc2nnc(SCc3ccccc3)n2-c2ccc(OC)cc2)cc1", "inhibition": "59.6% (active)"},
      {"smiles": "COC(=O)Nc1c(C)n(C)n(-c2ccccc2)c1=O", "inhibition": "-15.1% (inactive)"},
      {"smiles": "COc1cccc(C(=O)Nc2c3c(nn2-c2cccc(C)c2C)CS(=O)(=O)C3)c1OC", "inhibition": "-6.7% (inactive)"},
      {"smiles": "CCCSC1=C(C#N)C(c2ccccc2C)C(C(=O)OC)C(=O)N1", "note": "(stereo not given)", "inhibition": "33.7% (inactive)"},
      {"smiles": "O=C(NCCCCCCCCCNC(=O)C(F)(F)F)C(F)(F)F", "inhibition": "11.2% (inactive)"},
      {"smiles": "O=C(NC12CC3CC(CC(C3)C1)C2)N1CCCC(CO)C1", "note": "(stereo not given)", "inhibition": "12.4% (inactive)"},
      {"smiles": "Cc1cccc2cc(CN(Cc3nnnn3Cc3ccccc3)C3CCCC3)c(=O)[nH]c12", "inhibition": "91.5% (active)"},
      {"smiles": "Cn1c(=O)c2cn(-c3cccc4ccccc34)cc2n(C)c1=O", "inhibition": "71.3% (active)"},
      {"smiles": "O=C(O)c1ccccc1NC(=S)NC(NC(=O)c1ccccc1[N+](=O)[O-])C(Cl)(Cl)Cl", "note": "(stereo not given)", "inhibition": "72.3% (active)"},
      {"smiles": "Cc1cc(=O)oc(C)c1C(=O)NCc1ccc(F)cc1", "inhibition": "51.6% (active)"},
      {"smiles": "Cc1ccc(CCN2CC(C(=O)O)CC2=O)cc1", "note": "(stereo not given)", "inhibition": "53.7% (active)"},
      {"smiles": "COc1cc2[nH]c(=O)n(CCC(=O)NC3CCN(Cc4ccccc4)CC3)c(=O)c2cc1OC", "inhibition": "-15.4% (inactive)"},
      {"smiles": "O=C(NCc1cn2ccsc2n1)Nc1ccc(Cl)cc1", "inhibition": "13.6% (inactive)"},
      {"smiles": "CCCCCn1c(SCCC(C)C)nc2c1c(=O)[nH]c(=O)n2C", "inhibition": "10.1% (inactive)"},
      {"smiles": "CC1(C)Cc2nc3sc4c(SCC(=O)NC(c5ccccc5)c5ccccc5)ncnc4c3cc2CO1", "inhibition": "20.2% (inactive)"},
      {"smiles": "CC1CSc2nnc(CCc3ccccc3)n21", "note": "(stereo not given)", "inhibition": "-10.1% (inactive)"},
      {"smiles": "O=C(c1ccco1)N1CCN=C1SCc1cccc(Cl)c1", "inhibition": "34.4% (inactive)"},
      {"smiles": "O=c1oc2c(CN3CCCCC3)c(O)ccc2c2c1CCCCC2", "inhibition": "-13.6% (inactive)"},
      {"smiles": "CC(=NCc1ccc2c(c1)OCO2)C1=C(O)c2ccccc2C1=O", "inhibition": "28.1% (inactive)"},
      {"smiles": "Cn1c(SCC(=O)c2cccs2)nnc1-c1ccco1", "inhibition": "-12.6% (inactive)"},
      {"smiles": "CC(C)c1ccc(-c2noc(C3CCCN(S(C)(=O)=O)C3)n2)cc1", "note": "(stereo not given)", "inhibition": "52.2% (active)"},
      {"smiles": "O=C(c1cc(-c2ccc(O)cc2)on1)N1CCCc2ccccc21", "inhibition": "55.3% (active)"},
      {"smiles": "O=C(Cc1cccs1)N1CCCC(c2nc(-c3ccc(S(=O)(=O)N4CCCC4)cc3)no2)C1", "note": "(stereo not given)", "inhibition": "47.8% (inactive)"},
      {"smiles": "COc1ccccc1NC1=NC(c2ccc(Cl)cc2)N=C(N)N1", "note": "(stereo not given)", "inhibition": "-7.5% (inactive)"}
    ]}
  ]
}
